# Records with an inconclusive call do not appear. A call without a number means that no potency is given here. Values without a mark were called inactive. Activity calls are given as the source filed them. The call rests on the fitted dose curve; in most records, active means well fitted inhibition curve with a large enough effect; inconclusive means small, poorly fitted or top-dose-only effect; inactive means flat fitted curve, though single readings scatter.
# Columns and labels:
# [1] = qHTS profiling for inhibitors of Plasmodium falciparum proliferation (AID 504749); on all read-outs here: nearly all actives have a fitted effect of over 60% in size; settings: P. falciparum in erythrocytes, SYBR Green DNA, 72 h; for activity, negative = inhibition: at 28.7 µM (top of the series)
# Method in brief: (§1)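 Each compound contacts P. falciparum-infected red blood cells for 72 h at 37 C; lysis buffer (Tris, EDTA, saponin, Triton X, SYBR Green I) is added and fluorescence measured next morning; values normalized to controls.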
# 3D7 = assay: as above; settings: P. falciparum in erythrocytes, SYBR Green DNA, 72 h; series mostly up to 28.7 µM
# Method in brief: as §1
# 7G8 = assay: as above; settings: P. falciparum in erythrocytes, SYBR Green DNA, 72 h; series mostly up to 28.7 µM
# Method in brief: as §1
# AA1029 = assay: as above; settings: P. falciparum in erythrocytes, SYBR Green DNA, 72 h; series mostly up to 28.7 µM
# Method in brief: as §1
# AS120 = assay: as above; settings: P. falciparum in erythrocytes, SYBR Green DNA, 72 h; series mostly up to 28.7 µM
# Method in brief: as §1
# ATS189 = assay: as above; settings: P. falciparum in erythrocytes, SYBR Green DNA, 72 h; series mostly up to 28.7 µM
# Method in brief: as §1
# ATS95 = assay: as above; settings: P. falciparum in erythrocytes, SYBR Green DNA, 72 h; series mostly up to 28.7 µM
# Method in brief: as §1
# C2A = assay: as above; settings: P. falciparum in erythrocytes, SYBR Green DNA, 72 h; series mostly up to 28.7 µM
# Method in brief: as §1
# CP185 = assay: as above; settings: P. falciparum in erythrocytes, SYBR Green DNA, 72 h; series mostly up to 28.7 µM
# Method in brief: as §1
# CP191 = assay: as above; settings: P. falciparum in erythrocytes, SYBR Green DNA, 72 h; series mostly up to 28.7 µM
# Method in brief: as §1
# CP192 = assay: as above; settings: P. falciparum in erythrocytes, SYBR Green DNA, 72 h; series mostly up to 28.7 µM
# Method in brief: as §1
# CP194 = assay: as above; settings: P. falciparum in erythrocytes, SYBR Green DNA, 72 h; series mostly up to 28.7 µM
# Method in brief: as §1
# CP201 = assay: as above; settings: P. falciparum in erythrocytes, SYBR Green DNA, 72 h; series mostly up to 28.7 µM
# Method in brief: as §1
# CP203 = assay: as above; settings: P. falciparum in erythrocytes, SYBR Green DNA, 72 h; series mostly up to 28.7 µM
# Method in brief: as §1
# CP211 = assay: as above; settings: P. falciparum in erythrocytes, SYBR Green DNA, 72 h; series mostly up to 28.7 µM
# Method in brief: as §1
# CP215 = assay: as above; settings: P. falciparum in erythrocytes, SYBR Green DNA, 72 h; series mostly up to 28.7 µM
# Method in brief: as §1
# CP217 = assay: as above; settings: P. falciparum in erythrocytes, SYBR Green DNA, 72 h; series mostly up to 28.7 µM
# Method in brief: as §1
# CP237 = assay: as above; settings: P. falciparum in erythrocytes, SYBR Green DNA, 72 h; series mostly up to 28.7 µM
# Method in brief: as §1
# CP238 = assay: as above; settings: P. falciparum in erythrocytes, SYBR Green DNA, 72 h; series mostly up to 28.7 µM
# Method in brief: as §1
# CP247 = assay: as above; settings: P. falciparum in erythrocytes, SYBR Green DNA, 72 h; series mostly up to 28.7 µM
# Method in brief: as §1
# Potency means the concentration at half of the fitted maximal effect.
compound,measurement,setting,value
C=C1C(CCl)(CCl)C2(Cl)C(Cl)C(Cl)C1(Cl)C2(Cl)Cl (configuration not stated),Potency,[1]; parasite line A,2.51 µM (active)
same,Potency,[1]; parasite line B,1.26 µM (active)
same,Potency,3D7,1.78 µM (active)
same,Potency,7G8,0.282 µM (active)
same,Potency,AA1029,3.16 µM (active)
same,Potency,AS120,2 µM (active)
same,Potency,ATS189,3.16 µM (active)
same,Potency,ATS95,3.16 µM (active)
same,Potency,C2A,3.16 µM (active)
same,Potency,CP185,3.16 µM (active)
same,Potency,CP191,3.16 µM (active)
same,Potency,CP192,5.36 µM (active)
same,Potency,CP194,6.75 µM (active)
same,Potency,CP201,13.5 µM (active)
same,Potency,CP203,3.79 µM (active)
same,Potency,CP211,12 µM (active)
same,Potency,CP215,3.79 µM (active)
same,Potency,CP217,3.16 µM (active)
same,Potency,CP237,3.16 µM (active)
same,Potency,CP238,3.16 µM (active)
same,Potency,CP247,3.16 µM (active)
OCCCNc1ccccc1,"activity, negative = inhibition",[1]; parasite line A,8.17%
same,"activity, negative = inhibition",[1]; parasite line B,6.74%
same,Potency,3D7,inactive
same,Potency,7G8,inactive
same,Potency,AA1029,inactive
same,Potency,AS120,inactive
same,Potency,ATS189,inactive
same,Potency,ATS95,inactive
same,Potency,C2A,inactive
same,Potency,CP185,inactive
same,Potency,CP191,inactive
same,Potency,CP192,inactive
same,Potency,CP194,inactive
same,Potency,CP201,inactive
same,Potency,CP203,inactive
same,Potency,CP211,inactive
same,Potency,CP215,inactive
same,Potency,CP217,inactive
same,Potency,CP237,inactive
same,Potency,CP238,inactive
CN1CCC(OC(=O)C(Oc2ccc(Cl)cc2)Oc2ccc(Cl)cc2)CC1,"activity, negative = inhibition",[1]; parasite line A,7.76%
same,"activity, negative = inhibition",[1]; parasite line B,-8.26%
same,Potency,3D7,inactive
same,Potency,7G8,inactive
same,Potency,AA1029,inactive
same,Potency,AS120,inactive
same,Potency,ATS189,inactive
same,Potency,ATS95,inactive
same,Potency,C2A,inactive
same,Potency,CP185,inactive
same,Potency,CP191,inactive
same,Potency,CP192,inactive
same,Potency,CP194,inactive
same,Potency,CP201,inactive
same,Potency,CP203,inactive
same,Potency,CP211,inactive
same,Potency,CP215,inactive
same,Potency,CP217,inactive
same,Potency,CP237,inactive
same,Potency,CP238,inactive
same,Potency,CP247,inactive
